Laboratory results from PubChem BioAssay (NCATS).
Records with an inconclusive call do not appear. Values without a mark were called inactive. Activity calls are given as the source filed them. Calls follow the shape of the dose curve; as a rule, active = well fitted cell-killing curve with a large enough effect; inconclusive = small, poorly fitted or top-dose-only effect, or effect the other way; inactive = no such curve, though single readings can be large or run the other way.

Experiment: qHTS of pediatric cancer cell lines to identify multiple opportunities for drug repurposing: Confirmatory screen for Rh30 cells (AID 1347126); also: nearly all actives have a fitted effect of over 55% in size
Settings: Rh30 rhabdomyosarcoma cell viability; series mostly up to 45.9 µM; activity change, negative = cytotoxic: at the top concentration
Description: Drug repurposing or repositioning has been offered as a strategy for drug development in oncology programs. This approach has special potential for childhood cancers and other rare or orphan diseases, where the expected return on new drug development has been a disincentive to pharmaceuticals.
In this project we exploit the poly-pharmacology of drugs to discover new indications via phenotypic screening of a panel of 19 well-characterized cell lines derived from solid tumors seen in children and adolescents. The goal is to identify approved drugs with previously unrecognized anticancer properties that has the potential to reveal new mechanisms and biological processes involved in carcinogenesis or drug resistance. We employed a titration-based paradigm (quantitative high-throughput screening or qHTS), where all compounds were tested at multiple concentrations for their effect on cell viability. Concentration-response curves (CRCs) were derived directly from the primary screen, and both potency and efficacy values were used to identify compounds with robust bioactivity profiles. We screened the NIH Chemical Genomics Center (NCGC) Pharmaceutical Collection (NPC) and Mechanism Interrogation Plate (MIPE) small molecule collections of approved and investigational compounds against these cell lines; and measured metabolically active cells after 48 hours of compound treatment as a proxy for cell viability.
Assay Submitter: Nathalia J. Martinez, National Center for Advancing Translational Sciences, National Institutes of Health, Rockville, MD, USA; email: natalia.martinez@nih.gov
[1] Shen, M et al. Quantitative high-throughput phenotypic screening of pediatric cancer cell lines identifies multiple opportunities for drug repurposing. Oncotarget 2017 Dec 19;9(4):4758-4772. PMID 29435139.
The cells were obtained from University of North Carolina (UNC), Pediatric Preclinical Testing Program (PPT), and Coriell Institute (CI).
qHTS cell viability assay:
Cells were assayed in growth media at a density of 500-1,000 cells/well. Five microliters of cells were dispensed into 1,536-well, white, solid-bottom, TC-treated plates (Greiner Bio One) using a multidrop dispenser and incubated at 37 degrees C, 5% CO2, under a humidified atmosphere for 5 hours. Twenty-three nanoliters of compounds and controls (neutral control DMSO or positive control bortezomib at final concentration of 2.3 µM) were subsequently transferred by Kalypsys pintool. For primary screens, the MIPE collection was tested at 11-point dilutions (final concentrations range from 0.78 nM to 46 µM) and the NPC collection at 8-point dilutions (final concentrations range from 0.59 nM to 46 µM). Compounds tested in follow-up screens were assayed at 11-point dilutions. Cells were incubated for 48 hours, followed by addition of 3 µL of CellTiter-Glo (Promega). After a 15 min incubation at room temperature, samples were analyzed for luminescence intensity using a ViewLux High-throughput CCD imager equipped with clear filters.
% is scaled to controls: 0 for no effect and ±100 for the full control effect; potency is read from the fitted curve at half-maximal effect.

SMILES | activity change, negative = cytotoxic | Potency
CC(C)(C)C(O)C(Oc1ccc(Cl)cc1)n1cncn1 (stereo unspecified) | 0% [at 97.2 µM] | –
O=[N+]([O-])c1c(Cl)c(Cl)cc(Cl)c1Cl | 5.88% [at 97.2 µM] | –
C[C@H]1CCCC=CC2C[C@H](O)C[C@@H]2[C@H](O)C=CC(=O)O1 (stereo partly specified) | – | 3.69 µM (active)
CO[C@H]1CCC(O[C@H]2C[C@H]([C@]3(C)CC[C@]4(C[C@H](O)[C@@H](C)[C@@H]([C@@H](C)C=C(C)C(=O)[C@H](C)C[C@H](C)C(=O)O)O4)O3)O[C@]3(O[C@@H]([C@H]4O[C@@](O)(CO)[C@H](C)C[C@H]4C)C[C@H]3C)[C@H]2C)O[C@H]1C (stereo partly specified) | -18% | –
CC1=C(O)C(=O)C=C2C1=CC=C1[C@@]2(C)CC[C@@]2(C)[C@@H]3C[C@](C)(C(=O)O)CC[C@]3(C)CC[C@]12C | – | 1.85 µM (active)
O=C(O)CCCOc1ccc(Cl)cc1Cl | 0% [at 97.2 µM] | –
S=C(SSC(=S)N1CCCCC1)N1CCCCC1 | – | 36.9 µM (active)
O=c1[nH]c2ccc(Cl)cc2c(N[C@@H]2CN3CCC2CC3)c1-c1nc2ccccc2[nH]1 | – | 5.22 µM (active)
O=C(O)COc1nc(Cl)c(Cl)cc1Cl | 5.21% [at 97.2 µM] | –
COc1cc([C@@H]2c3cc4c(cc3[C@@H](O)C3COC(=O)C32)OCO4)cc(OC)c1O (stereo partly specified) | 0.574% | –
COc1cc2cc(c1Cl)N(C)C(=O)C[C@H](OC(=O)C(C)C)[C@]1(C)O[C@H]1[C@H](C)[C@@H]1C[C@@](O)(NC(=O)O1)[C@H](OC)C=CC=C(C)C2 | -4.63% | –
Cc1ccccc1-n1c(Cn2ncc3c(N)ncnc32)nc2cccc(C)c2c1=O | 5.57% | –
O=C(Nc1ccncc1)C(=O)c1cn(Cc2ccc(Cl)cc2)c2ccccc12 | -16.3% | –
Cc1ccccc1-n1c(Cn2cnc3c(N)ncnc32)nc2cccc(C)c2c1=O | 14.8% | –
CCCN1CCO[C@@H]2c3cc(O)ccc3OC[C@@H]21 | – | 8.27 µM (active)
CC(=Cc1csc(C)n1)[C@@H]1C[C@H]2O[C@]2(C)CCC[C@H](C)[C@@H](O)[C@@H](C)C(=O)C(C)(C)[C@@H](O)CC(=O)O1 | -46.3% | –
CC(C)N[C@@H]1CCn2c(=O)[nH]c3cccc(c32)[C@@H]1O | 8.35% | –
CC(=O)[O][Hg][c]1ccccc1 | – | 1.31 µM (active)
CC[C@@]1(O)C(=O)OCc2c1cc1n(c2=O)Cc2cc3ccccc3nc2-1 | – | 0.737 µM (active)
CCC(=O)OC1CCC2C3CCC4=CC(=O)CC[C@@]4(C)C3CC[C@]12C (stereo partly specified) | -2.18% | –
COC1=CC(C)=C[C@@H](C)[C@@H](O)[C@@H](C)CC(C)=CC=C[C@H](OC)[C@H]([C@@H](C)[C@@H](O)[C@H](C)[C@@]2(O)C[C@@H](O)[C@H](C)[C@@H](C(C)C)O2)OC1=O | – | 10.4 µM (active)
C[C@@H]1O[C@@H](O[C@@H]2C=C3CC[C@@H]4[C@@H](CC[C@]5(C)[C@H](c6ccc(=O)oc6)CC[C@@]45O)[C@@]3(C)CC2)[C@H](O)[C@H](O)[C@H]1O | – | 0.0465 µM (active)
CS(=O)(=O)c1ccc(C(=O)C2C(=O)CCCC2=O)c([N+](=O)[O-])c1 | 11.2% [at 97.2 µM] | –
Cc1c(N)nc([C@H](CC(N)=O)NC[C@@H](N)C(N)=O)nc1C(=O)N[C@H](C(=O)N[C@@H](C)[C@H](O)[C@@H](C)C(=O)N[C@@H](C(=O)NCCc1nc(-c2nc(C(=O)NCCC[S+](C)C)cs2)cs1)[C@@H](C)O)C(O[C@H]1O[C@H](CO)[C@H](O)[C@@H](O)[C@@H]1O[C@H]1O[C@H](CO)[C@@H](O)[C@H](OC(N)=O)[C@H]1O)c1cnc[nH]1 (stereo partly specified) | -17.8% | –
CC(C)(O)C=CC(=O)[C@](C)(O)[C@H]1[C@H](O)C[C@]2(C)[C@@H]3CC=C4[C@@H](C=C(O)C(=O)C4(C)C)[C@]3(C)C(=O)C[C@@]12C | – | 0.827 µM (active)
C[C@@H]1CC[C@@]2(OC1)O[C@H]1C[C@H]3[C@@H]4CC=C5C[C@@H](O[C@@H]6O[C@H](CO)[C@@H](O[C@@H]7O[C@@H](C)[C@H](O)[C@@H](O)[C@@H]7O)[C@H](O)[C@@H]6O[C@@H]6O[C@@H](C)[C@H](O)[C@@H](O)[C@@H]6O)CC[C@]5(C)[C@@H]4CC[C@]3(C)[C@@H]1[C@H]2C | – | 4.14 µM (active)
